Assay results: PubChem BioAssay AID1839 (Johns Hopkins Ion Channel Center, 2009)
Hit rate of the full screen: of about 2,400 compounds, about 220 (9.2%) were called active.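 How the source made its calls: active means signal change above the mean of dofetilide-free buffer controls plus 3 SD, so a positive margin; inactive means the rest.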 Shown is part of a subset that was picked to be rich in actives.

Experiment: thallium signal changes without hERG – cell-based, CHO-K1 parental line, FluxOR thallium flux, counter-screen for hERG block protection project, confirmation (AID 1839);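 further: compounds applied alone with no dofetilide to cells lacking hERG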
Conditions: CHO-K1 parental cells, FluxOR thallium flux fluorescence; at 10 µM

Row | Compound | signal change vs control minus 3*SD hit threshold (margin above threshold, higher = more increase)
1 | CN(C)c1ccc(N=Nc2ccc(C(=O)O)cc2)cc1 | -27.2% (inactive)
2 | Cc1ccccc1NC(=S)NC(=O)c1cc(-c2ccccc2)nc2ccccc12 | -15.1% (inactive)
3 | COc1ccc(C(=O)NC(=S)N(Cc2ccccc2)Cc2ccccc2)cc1 | 7.4% (active)
4 | CC(=O)c1c(C)c2c(n1CCN(C)C)CCCC2 | -15.9% (inactive)
5 | Cc1ccc(NC(=O)C2C3CCC(O3)C2C(=O)O)cc1C (stereo unspecified) | -26% (inactive)
6 | COc1ccc(-c2csc(NC(=S)NC(=O)c3cccs3)n2)cc1OC | -41.1% (inactive)
7 | CCNC(=S)Nc1nc2c(cc1C(=O)OCC)CCCC2 | -12.5% (inactive)
8 | C/C(=N\NC(=O)c1cc2ccccc2cc1O)c1ccccn1 | -32.4% (inactive)
9 | CC(C1CC2CCC1C2)n1c(-c2cccs2)n[nH]c1=S (stereo unspecified) | -18.6% (inactive)
10 | CC(C)CN1C(=O)/C(=C/c2ccco2)NC1=S | -30.9% (inactive)
11 | C=CCNC(=S)NC(=O)c1ccc(C)c(Br)c1 | -26.8% (inactive)
12 | O=C(NC(=S)N1CCCc2ccccc21)c1ccc(Br)cc1 | -8.9% (inactive)
13 | COC(=O)n1c(=S)oc2cc(Cl)ccc21 | -22.1% (inactive)
14 | COc1ccc(OC)c(NC(=S)NC(=O)c2ccc(Br)o2)c1 | -21.4% (inactive)
15 | CCc1ccc(NC(=O)C(=O)NNC(=O)c2cccc(OC)c2)cc1 | 41.3% (active)
16 | CCN(CC)C(=S)NC(=O)c1ccc(Cl)cc1Cl | 3.8% (active)
17 | COc1ccc2nc(N=Nc3c(O)ccc4ccccc34)sc2c1 | 1.7% (active)
18 | Cc1cc(Cl)ccc1OC(C)C(=O)NCCc1ccc2c(c1)OCCO2 (stereo unspecified) | -37.2% (inactive)
19 | O=C(CCc1nc(-c2ccccc2)no1)N1CCCC1 | -26.5% (inactive)
20 | Cc1cc(-c2cccc(Br)c2)c(C#N)c(N)n1 | -34.5% (inactive)
21 | COc1cc(OC)cc(C(=O)NNC(=O)C(=O)Nc2cc(OC)c(Cl)cc2OC)c1 | 23.8% (active)
22 | COc1cccc(C=NCCCN=Cc2cccc(OC)c2O)c1O | 0.5% (active)

Row | Compound | signal change vs control minus 3*SD hit threshold (margin above threshold, higher = more increase)
23 | O=C(COc1ccccc1Cl)NC(=S)Nc1ccccc1N1CCCC1 | -25.7% (inactive)
24 | O=C(NC(=S)NCc1ccc(-c2nc3ccccc3s2)cc1)c1ccco1 | -21.2% (inactive)
25 | Cc1cccc(/C=N/n2c(COc3ccccc3)n[nH]c2=S)c1 | -23.1% (inactive)
26 | C/C(=N\NC(=O)c1cc2ccccc2cc1O)c1ccc(C)o1 | 3.3% (active)
27 | O=c1ccc(N=Nc2ccccc2)ccc1O | 27.6% (active)
28 | COc1cc(OC)cc(-c2nc3ccccc3c(=O)n2OC(=O)c2ccc(Br)cc2)c1 | -34.9% (inactive)
29 | N=C1S/C(=C\c2ccc(-c3cccc(Cl)c3)o2)C(=O)N1c1nccs1 | -18.8% (inactive)
30 | COc1cc(/C=N/n2cnc3scc(-c4cccs4)c3c2=O)cc(OC)c1OC | -32% (inactive)
31 | CCc1c(C)sc(NC(=O)CN2CCN(C(=O)c3ccco3)CC2)c1C(=O)OC | -35.4% (inactive)
32 | CCC(C)n1c(=S)[nH]c2ccccc2c1=O (stereo unspecified) | -5.7% (inactive)
33 | NC(=O)CSc1nc2ccccc2c(=O)n1CCc1ccccc1 | -28.3% (inactive)
34 | Cc1ccc(C)n1-n1c(C)nc2scc(-c3ccccc3)c2c1=O | -33.2% (inactive)
35 | CCOC(=O)C1CCCCN1Cc1ccc(F)cc1 (stereo unspecified) | -18.3% (inactive)
36 | CC(=O)NC(CSC(CC(=O)c1ccco1)c1ccc(C)cc1)C(=O)O (stereo unspecified) | -32.8% (inactive)
37 | CCC1CCCCN1C(=S)NC(=O)c1ccc([N+](=O)[O-])cc1 (stereo unspecified) | -2.3% (inactive)
38 | Cc1ccc(-n2c(=S)[nH]c3sc4c(c3c2=O)CCC4)cc1 | -20.7% (inactive)
39 | CCCOc1ccc(C(=O)NNC(=S)NC(=O)c2ccccc2)cc1 | -44.9% (inactive)
40 | COc1ccc(-c2oc3ccccc3c(=O)c2OC(C)=O)cc1 | -22.3% (inactive)
41 | Cc1ccccc1Cc1c(C)nc2c(C(=O)NCc3ccc4c(c3)OCO4)cnn2c1C | -30.9% (inactive)
42 | CCOC(=O)N1CCN(C(=O)c2ccc(C)c(S(=O)(=O)Nc3ccccc3)c2)CC1 | -15% (inactive)
43 | S=c1nc(-c2ccccc2)c(-c2ccccc2)n[nH]1 | -37% (inactive)
44 | CC1CCc2sc(-c3n[nH]c(=S)o3)cc2C1 (stereo unspecified) | -19.1% (inactive)

Row | Compound | signal change vs control minus 3*SD hit threshold (margin above threshold, higher = more increase)
45 | CCCN(CC1CC1)C(=S)Nc1ccccc1F | -25.8% (inactive)
46 | C=CCN(CC=C)C(=S)NC(=O)c1ccc([N+](=O)[O-])cc1 | -16.4% (inactive)
47 | CCN(CC)C(=S)NC(=O)c1ccc(F)cc1 | -15.9% (inactive)
48 | NNC(=O)CNc1ccccc1Cl | -26% (inactive)
49 | COc1cccc(C=NCC(C)N=Cc2cccc(OC)c2O)c1O (stereo unspecified) | -13.1% (inactive)
50 | Cc1csc2ncc(C(=O)N3c4ccccc4CC3C)c(=O)n12 (stereo unspecified) | -16.4% (inactive)
51 | CSc1nc2c(c(=O)[nH]1)C(c1ccc(Cl)cc1)CC(=O)N2 (stereo unspecified) | -31.6% (inactive)
52 | S=c1[nH]c(-c2ccccc2)cs1 | 16.2% (active)
53 | Cc1ccc(-c2n[nH]c(=S)nc2-c2ccc(C)cc2)cc1 | -27.5% (inactive)
54 | CCn1c(=S)[nH]c2sc3c(c2c1=O)CCCC3 | 8.5% (active)
55 | CN1C(=O)CSc2ccc(NC(=O)N3CCc4ccccc43)cc21 | -32.3% (inactive)
56 | Cc1ccc(/C(O)=C/C(=O)C(=O)NC23CC4CC(CC(C4)C2)C3)cc1 | -22.7% (inactive)
57 | CCOC(=O)c1c(C)[nH]c(C)c1S(=O)(=O)N1CCCCC1 | -27.3% (inactive)
58 | Cc1cc(C)nc(SCc2nnc(SCC(=O)Nc3nc(-c4ccccc4)cs3)n2-c2ccccc2)n1 | -32% (inactive)
59 | CSc1nc2c(c(=O)[nH]1)C(c1ccc(F)cc1)CC(=O)N2 (stereo unspecified) | -36% (inactive)
60 | COc1cccc(NC(=O)CSCc2n[nH]c(=O)[nH]2)c1 | -30% (inactive)
61 | O=C(NC(=S)Nc1cccc([N+](=O)[O-])c1)c1ccco1 | -40.6% (inactive)
62 | CC(=O)c1c(N2CCN(Cc3ccccc3)CC2)[nH]c(-c2ccccc2)nc1=S | -16.4% (inactive)
63 | O=C(NC(=S)N1CCN(C/C=C/c2ccccc2)CC1)c1ccc(Cl)nc1 | -22.6% (inactive)
64 | Cc1ccc(C(C)NC(=S)NC2CCCCC2)cc1C (stereo unspecified) | 1% (active)
65 | c1ccc(-c2n[nH]c(-c3ccccn3)n2)cc1 | -23.5% (inactive)
66 | S=c1[nH]c2ccccc2c2ccccc12 | -25% (inactive)

Row | Compound | signal change vs control minus 3*SD hit threshold (margin above threshold, higher = more increase)
67 | Cc1ccccc1C(=O)NNC(=O)C(=O)Nc1cccc(Cl)c1C | -1.4% (inactive)
68 | Cc1ccc(-n2ncc3c2CCCC3NC(=O)c2csnn2)cc1C (stereo unspecified) | -37.5% (inactive)
69 | CCOC(=O)/C(C)=N/NC(=O)c1ccc([N+](=O)[O-])cc1 | -4.1% (inactive)
70 | O=C(O)CCCCCNc1nc(=S)[nH]c2ccccc12 | -17.7% (inactive)
71 | COc1ccc(NC(=S)NC(=O)c2csnn2)cc1 | 9.6% (active)
72 | CCOc1ccc2nc(/N=C/c3nc(-c4ccc(Br)cc4)oc3O)sc2c1 | -17.1% (inactive)
73 | CC(C)CN1C(=O)/C(=C/c2cccs2)NC1=S | 32% (active)
74 | Cc1ccc(N=Cc2cc(Cl)cc(Cl)c2O)nc1 | -26.6% (inactive)
75 | CCOCCCn1c(=S)[nH]c2cc(C(=O)NCCOC)ccc2c1=O | -21.5% (inactive)
76 | CCOc1cc(N2CCOCC2)c(OCC)cc1NC(=O)Cc1ccccc1 | -13.5% (inactive)
77 | C=CCn1c(SCC(N)=O)nc2scc(-c3ccc(C)o3)c2c1=O | -20.7% (inactive)
78 | CCOC(=O)C1=C(O)/C(=C/c2ccc(OCC(=O)O)c(OC)c2)SC1=Nc1ccc(OCC)cc1 | -28.1% (inactive)
79 | Cc1ccccc1NC(=O)C(=O)NNC(=O)COc1ccc2ccccc2c1 | -2.5% (inactive)
80 | O=S(=O)(NC(=S)NC1CCCCC1)c1ccc(Br)cc1 | -9.7% (inactive)
81 | S=c1nc[nH]c2c1sc1nc(N3CCOCC3)c3c(c12)CCCC3 | 1.1% (active)
82 | S=c1nc(Cc2ccc(Cl)cc2)[nH]c2ccccc12 | 7.6% (active)
83 | O=C(N/N=C1/C(=O)c2cccc3cccc1c23)c1ccc(Cl)cc1 | 41.5% (active)
84 | O=C(NC(=S)Nc1ccccc1Cl)c1csnn1 | 39.6% (active)
85 | COC(=O)c1ccc(-n2c(C)nc(=O)c(-c3ccccc3)c2C)cc1 | -20.1% (inactive)
86 | CC1=NN(C(=O)c2ccc(Cl)cc2)C(O)(c2ccccc2)C1 (stereo unspecified) | -21.7% (inactive)
87 | O=C(NC(=S)Nc1ccccc1)c1cncc(C#Cc2ccccc2)c1 | -27.9% (inactive)
88 | CCCCNC(=O)c1onc(CSc2nc3ccccc3[nH]2)c1C(=O)NCCCC | -27.7% (inactive)

Row | Compound | signal change vs control minus 3*SD hit threshold (margin above threshold, higher = more increase)
89 | COc1cc(CNn2nnnc2N)ccc1OCC(=O)NC(C)(C)C | -34.7% (inactive)
90 | Cc1[nH]n2c(=O)cc(C(C)C)nc2c1-c1ccccc1 | -21.7% (inactive)
91 | CC(CCc1ccccc1)NC(=S)NC(=O)c1ccco1 (stereo unspecified) | 0% (inactive)
92 | CCc1ccc(C(=O)CSc2nc3ccccc3c(=O)[nH]2)cc1 | -26.7% (inactive)
93 | CCCOc1ccc(OC(=O)c2ccc(Br)o2)cc1 | -5.2% (inactive)
94 | CC(C)(C)c1ccc(C(=O)NC(=S)N2CCCC2)cc1 | -17.2% (inactive)
95 | O=C(O)c1cc(N/N=C/c2ccc(-c3ccccc3)cc2)ccc1Cl | -29.5% (inactive)
96 | O=C(NC(=S)Nc1ccc(N2CCCCC2)cc1)c1cccs1 | -2.8% (inactive)
97 | Cn1c(=O)c(Sc2ccccc2)c(O)c2ccccc21 | -14.2% (inactive)
98 | C/C(=N\NC(=S)Nc1c(C)cccc1C)c1cc2ccccc2o1 | -26% (inactive)
99 | O=c1c2ccccc2[nH]c(=S)n1CCC1=CCCCC1 | 3% (active)
100 | O=C(NC(=S)Nc1ccc(C(F)(F)F)cc1)c1csnn1 | 48.4% (active)
101 | COc1ccc(/C=N/NC(=O)C(=O)N2CCCC2)cc1 | -11.5% (inactive)
102 | Nc1nnc(SCC(=O)OCc2ccc(F)cc2)s1 | -40.4% (inactive)
103 | O=C(NC(=S)N(CCO)Cc1ccccc1)c1cc(Br)ccc1Cl | -12.2% (inactive)
104 | CCCCN(CCCC)C(=S)NC(=O)c1ccccc1Cl | 39.6% (active)
105 | Cc1nonc1CN(C)C(=O)c1ccc(OC2CCN(Cc3ccccn3)CC2)cc1 | -22.2% (inactive)
106 | Cc1ccc(C(=O)NNC(=S)NC(=O)c2ccccc2)cc1 | -43.2% (inactive)
